# PubChem BioAssay AID488857 (Sanford-Burnham Center for Chemical Genomics, 2010)
# In all, about 1,400 compounds went through this assay and about 560 (40%) were called active. The set was probably picked from earlier hits. The list shows a part of the results. Values without a mark were called inactive.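 How the source made its calls: active means mean inhibition over duplicate tests at 10 µM above 50%; inactive means the rest.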
# Assay: ASC/caspase-1 reporter retest in S. cerevisiae at one dose, specificity check for NALP1 project (AID 488857)
# Conditions: S. cerevisiae ASC/Caspase-1, beta-galactosidase luminescence, 24 h; at 10 µM; active compounds read high
row,Structure (SMILES),inhibition
1,CN(C)c1ccc(NC(=O)COC(=O)c2cc(Cl)ccc2[N+](=O)[O-])cc1,68% (active)
2,CC(=O)c1ccc(NC(=O)Nc2ccc(Cl)cc2)cc1,44.4%
3,COC(=O)C1=C(C)NC(C)=C(C(=O)OC)C1c1ccc(OC(=O)c2oc3ccccc3c2C)c(OC)c1,25.6%
4,CNc1nc(SCc2ccc(C)cc2)nc2c1CCCC2,98.4% (active)
5,COC(=O)c1ccccc1NC(=O)CN1CCC(n2nnc3cc(F)ccc32)CC1,33.6%
6,N#Cc1cnn(-c2ncnc3sc4c(c23)CCCC4)c1N,37.2%
7,N/C(Cc1ccc(Cl)cc1)=N\OC(=O)C1CCCCC1,47.5%
8,COc1ccc2oc(=Nc3ccccc3)c(-c3nc4ccccc4[nH]3)cc2c1,59.1% (active)
9,O=C(/C=C/c1ccccn1)c1ccc(Br)cc1O,85.5% (active)
10,Cc1ccc(OCc2nc(-c3ccc(Cl)cc3)n[nH]2)cc1,78.2% (active)
11,O=C(COc1cccc2ccccc12)N1CCN(c2ccccc2)CC1,52% (active)
12,COc1ccccc1-c1nnc2sc(COc3ccc(Cl)cc3)nn12,56.9% (active)
13,CCOC(=O)C(=CNNc1ccsc1C(=O)OC)C(=O)OCC,41%
14,COc1cc(/C=C/C(=O)Nc2ccc(C)cc2)cc(OC)c1OC,46.8%
15,N/C(Cc1ccccc1)=N\OC(=O)c1cccc2ccccc12,51.2% (active)
16,O=C(COc1ccc(Br)cc1Br)NC(=S)Nc1cccc(CO)c1,59.8% (active)
17,COc1ccc(S(=O)(=O)N2CCOC2CNC(=O)C(=O)NCCCN2CCOCC2)cc1C (configuration not stated),28.6%
18,CC(=O)N1N=C(c2ccc3ccccc3c2)OC1(C)C,86.5% (active)
19,Cc1cc(N/N=C/c2cccc(Cl)c2)nc(NCc2ccccc2)n1,55.9% (active)
20,COc1ccc(/C=C/C(=O)Nc2ccc3c(c2)CCC3)cc1OC,86.2% (active)
21,Cc1cc(SC#N)cc(C)c1NC(=O)CCl,25.8%
22,Cc1ccc(Nc2nnc(SCC(=O)Nc3ccc(S(=O)(=O)N4CCOCC4)cc3)s2)cc1,36%
23,CN1CCN(C(=S)Nc2ccc(Cl)c(Cl)c2)CC1,31.7%
24,OCCNc1c2ccccc2nc2c(F)c(F)c(F)c(F)c12,23.1%
25,CCCCN(CC)S(=O)(=O)c1ccccc1,8.05%
26,CC1CCCCN1S(=O)(=O)c1cnc(Cl)c(Br)c1 (configuration not stated),59.8% (active)

row,Structure (SMILES),inhibition
1,Nc1c(C(=O)NCc2ccc3c(c2)OCO3)nnn1-c1ccc(OC(F)(F)F)cc1,48.9%
2,CCc1ccc(NCc2nc(-c3ccccc3)no2)cc1,57.2% (active)
3,COc1ccc(Nc2ccnc(Nc3ccc(OC)cc3)n2)cc1,64.2% (active)
4,CCCCCCNc1nc(NCc2ccco2)nc(OCC)n1,56.7% (active)
5,CCCNC(=O)c1cc2c3ccccc3n(C)c2s1,74.2% (active)
6,Brc1ccc2c(c1)OCCOCCOc1cc(Br)ccc1OCCOCCOCCO2,64.6% (active)
7,CN(C)Cc1ccccc1COc1ccccc1,31.8%
8,Cc1cc(N/N=C/c2ccccc2Cl)nc(NCc2ccccc2)n1,52.2% (active)
9,Cc1cccc(C)c1OCCNC(=O)CCC(=O)c1ccccc1,31.6%
10,CCOC(=O)Nc1ccc2c(C)cc(=O)oc2c1,58.4% (active)
11,CC(C)C(C)NC(=O)COc1ccc(S(=O)(=O)N2CCOCC2)cc1[N+](=O)[O-] (configuration not stated),12.2%
12,O=C(O)CC1NC(=S)N(c2ccccc2)C1=O (configuration not stated),31.6%
13,COc1ccccc1OCC(=O)NCCSCc1cccc(Cl)c1,61.4% (active)
14,CCCN1CCN(CCCNC(=O)CCNC(=O)Cn2ccc3ccccc3c2=O)CC1,35.4%
15,Oc1c(Cl)cc(Cl)c(Cl)c1Cc1c(O)c(Cl)cc(Cl)c1Cl,98.4% (active)
16,COc1ccc(OCC(O)Cn2c(=N)n(Cc3ccccc3)c3ccccc32)cc1 (configuration not stated),27.6%
17,O=C(NC1CCCC1)C(c1ccccn1)N(C(=O)c1csnn1)C1CC1 (configuration not stated),32.6%
18,O=C(NCCCc1ccccc1)c1ccccc1O,47.4%
19,C/C(=N\Nc1nc2c(s1)CCCC2)c1ccccc1,37.2%
20,C=C(C)COc1ccc2c(CC)cc(=O)oc2c1C,61.5% (active)
21,CCCCC(C(=O)NC1CCCC1)N(Cc1ccco1)C(=O)Cn1nnc(-c2ccc(F)cc2)n1 (configuration not stated),31.1%
22,CC(C)CC(=O)N1CCN(S(=O)(=O)c2ccccc2)CC1,35.2%
23,COc1ccc(NC(=O)c2sc(N3CCOCC3)nc2-c2ccccc2)c(OC)c1,57.7% (active)
24,CC[n+]1c(/C=C2\Sc3ccccc3N2C)ccc2cccc(C)c21,98.1% (active)
25,COc1cccc(N2C(=O)C(O)=C(C(C)=O)C2c2ccc(OC)c(OC)c2)c1 (configuration not stated),31%
26,CCCCCCCCNC(C)C(O)c1ccc(SC(C)C)cc1 (configuration not stated),38.9%
